# GDH-TPI counter-1: GDH-TPI coupling enzyme inhibitors, primary screen, artefact control for M. tuberculosis FBA inhibitor project, biochemical, absorbance, full deck; inhibition, % at 4.8 µM; GDH-TPI coupled enzyme counterscreen, NADH absorbance; actives 1.2% (n = 360,000); in the data active = inhibition above about 30%;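 note: 0% = DMSO wells and 100% = wells lacking the enzyme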
# RecA intein inh: Mtb RecA intein splicing inhibitors, primary screen, biochemical, fluorescence, HTS; inhibition, % (no concentration beside the values); Protein RecA (Mycobacterium tuberculosis (strain ATCC 25618 / H37Rv)), P9WHJ3; actives 0.75% (n = 290,000); cell-free RecA intein splicing; AID 2221, 2009; in the data active = inhibition above about 30%; inconclusive = no clear call, values can overlap the other calls;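 note: 0% = vehicle wells and 100% = reference inhibitor control wells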
# Mtb bLac sens: beta-lactam sensitization of Mtb H37Rv, H37Rv. M. tuberculosis H37Rv growth with meropenem, percent inhibition. inhibition, % at 25 µM. actives 0.27% (n = 330,000). AID 434955, 2010; call rule not given here;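 note: growth measured after seven days incubation then overnight dye step; 0% = bacteria only wells and 100% = bacteria with antibiotic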
# Rv3671c protease: Rv3671c serine protease inhibitors, primary screen, biochemical, fluorescence polarization, M. tuberculosis H37Rv; AID 2606, 2010; actives 0.048% (n = 320,000); P9WHR9; inhibition, % at 5.96 µM; in the data active = inhibition above about 38%;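 note: extracellular domain of Rv3671c used as enzyme; 0% = enzyme with DMSO and 100% = no enzyme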
# FBA Mtb inh: Mtb FBA enzyme inhibitors, primary screen, biochemical, fluorescence, strain H37Rv. purified M. tuberculosis FBA, fluorescence read-out. inhibition, % at 1 µM. actives 2.3% (n = 360,000);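 note: 0% = vehicle and 100% = reference inhibitor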
# Target sequence (P9WQA3 whole entry, looked up): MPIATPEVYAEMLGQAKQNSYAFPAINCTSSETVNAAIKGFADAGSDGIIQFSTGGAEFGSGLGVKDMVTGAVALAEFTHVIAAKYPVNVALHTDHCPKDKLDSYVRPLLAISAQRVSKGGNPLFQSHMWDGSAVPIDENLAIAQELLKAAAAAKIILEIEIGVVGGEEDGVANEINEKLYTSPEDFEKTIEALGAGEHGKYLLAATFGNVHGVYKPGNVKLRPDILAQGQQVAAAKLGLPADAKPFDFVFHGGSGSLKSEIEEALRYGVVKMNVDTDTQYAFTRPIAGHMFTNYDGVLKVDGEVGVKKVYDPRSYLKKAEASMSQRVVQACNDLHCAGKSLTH
# Mtb UGM inh: M. tuberculosis UGM enzyme inhibitors, primary screen, biochemical, fluorescence polarization, single point. UDP-galactopyranose mutase (Mycobacterium tuberculosis (strain ATCC 25618 / H37Rv)), …. purified UGM, fluorescence polarization probe displacement. inhibition, % at 10 µM. actives 0.06% (n = 320,000). AID 504406, 2011; in the data active = inhibition above about 10%, passing the limit was not always enough; inconclusive = no clear call, values can overlap the other calls
# Mtb FBA inh conf: M. tuberculosis aldolase blockers, biochemical, fluorescence, strain H37Rv, confirmation; purified M. tuberculosis FBA, fluorescence read-out; actives 78% (n = 5,600); shares compounds with FBA Mtb inh; inhibition, % at 1 µM;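 note: 0% = vehicle wells and 100% = reference inhibitor wells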
# GDH-TPI counter-2: GDH-TPI coupling enzyme inhibitors, artefact control for M. tuberculosis FBA inhibitor project, biochemical, fluorescence, high throughput; shares compounds with FBA Mtb inh; GDH-TPI coupled enzyme counterscreen; inhibition, % at 1 µM; actives 81% (n = 5,600); in the data active = inhibition above about 10%
# An asterisk follows results filed as active; i = inactive; ? = inconclusive; . = no result shown; + = active, no number. Shown are actives, neighbours in structure and some others; about 4% of the full set was active somewhere. Cut-off read from the data, not from the text of the source, unless noted: active = inhibition above about 27%; inactive = the rest.
SMILES,GDH-TPI counter-1,RecA intein inh,Mtb bLac sens,Rv3671c protease,FBA Mtb inh,Mtb UGM inh,Mtb FBA inh conf,GDH-TPI counter-2
O=c1[nH]cnc2c1nnn2Cc1ccccc1,-1,1,3,1,3,-1,.,.
CCOC(=O)c1ccc(NC(=S)NCc2ccco2)cc1,0,0,-5,4,3,0,.,.
Cc1cc(=O)oc2c3c4c(cc12)OCCN4CCC3,6,i,4,-1,76*,3,66*,66*
Cc1cccn2c(=O)c3cc(C(=O)N4CCCCC4C)sc3nc12 (configuration not stated),16,.,51,-1,23,-1,.,.
Cc1cc(=O)oc2cc(NC(=O)c3ccnn3C)ccc12,9,-1,1,-3,32*,1,+,+
CC1(c2ccc3ccccc3c2)NC(=O)N(CC(=O)N2CCN(Cc3ccccc3)CC2)C1=O (configuration not stated),-1,.,1,-5,4,4,.,.
Cc1ccc2[nH]c(C(=O)NCCN3CCCC3)cc2c1,10,-2,-1,-4,41*,0,76*,63*
CC(=O)N1CCC2(CC1)C(C#N)=C(N)Oc1n[nH]c(C(F)(F)F)c12,0,-10,-5,7,3,1,.,.
C[C@]12c3[nH]c4cc(-c5ccco5)ccc4c3CCN1C(=O)[C@@H](CC(=O)NCCCn1ccnc1)C[C@@H]2C(=O)N1CCOCC1,10,.,.,.,28*,.,-6,-5
COc1ccc(-n2nc3ccc(N)cc3n2)cc1,16,.,.,.,56*,.,54*,41*
COc1ccc2cc(C#N)c(NC(C)C)nc2c1,15,-3,-6,-4,55*,-2,2,4
COCc1[nH]nc2c1C(c1cc(OC)c(O)c(OC)c1)C(C#N)=C(N)O2 (configuration not stated),5,-4,2,-2,-2,-3,.,.
CCOC(=O)c1sc2nc(C)nc(NCCc3ccccn3)c2c1C,3,2,-1,-2,71*,1,22,12*
CCOC(=O)COc1ccc2c3c(c(=O)oc2c1)CCCC3,0,-1,99,-3,32*,1,+,182*
Cc1ccc(C)n1-c1ccc(NC(=O)c2ccccc2)cc1,0,0,1,-2,-1,5,.,.
CCCC[N+](CC#CCO)(CC#Cc1ccccc1)CCCC,-17,0,2,-7,3,1,.,.
O=C1C(c2c(O)[nH]c3ccccc23)=Nc2ccccc21,5,4,13,-4,13,-2,.,.
Cc1ccc(C2Nc3ccccc3C(=O)N2CCCN2CCOCC2)cc1 (configuration not stated),5,-2,-2,2,59*,3,102*,108*
Cn1c(=O)n(C)c2cc(S(=O)(=O)Nc3ccccc3C(=O)O)ccc21,11,0,1,-5,29*,0,+,+
COc1ccc(-n2c(C)c(C(C)=O)c(C(C)=O)c2C)cc1,6,0,2,-2,2,-1,.,.
COCCNC(=O)COC(=O)c1cc(-c2ccc(OC)cc2)nc2ccccc12,7,4,5,1,10,-3,.,.
O=C(C1COc2ccccc2O1)N1CCN(Cc2ccccc2)CC1 (configuration not stated),5,2,6,-7,4,-1,.,.
Cc1ccn2cc(-c3cccc(NC(=O)C(C)C)c3)nc2c1,10,.,0,-7,40*,3,113*,87*
CN(C)c1ccc(-c2ccnc3c2CC(C)(C(=O)NCc2ccncc2)O3)cc1 (configuration not stated),34*,.,.,.,60*,.,178*,145*
O=C1C=C(N2CC2)c2ccccc2C1=O,-1,.,.,.,-3,.,.,.
SMILES,GDH-TPI counter-1,RecA intein inh,Mtb bLac sens,Rv3671c protease,FBA Mtb inh,Mtb UGM inh,Mtb FBA inh conf,GDH-TPI counter-2
CCOC(=O)c1c(NC(=O)C2C3C=CC(C3)C2C(=O)O)sc2c1CC(C)CC2 (configuration not stated),15,0,-3,6,35*,4,58*,51*
Cc1cc(=O)oc2cc(NC(=O)c3ccccc3Cl)ccc12,22,-1,25,-5,96*,0,0,0
O=C(O)c1ccccc1-c1ccccc1C(=O)Nc1ccc2c(c1)oc(=O)c1ccccc12,30,.,.,.,34*,.,2,-3
O=C(NCc1ccco1)c1ccc(-c2csnn2)cc1,5,1,-2,-3,-1,1,.,.
CCOC(=O)Cc1nnc(NC(=O)COc2ccc(F)cc2)s1,2,-1,0,-8,4,-1,.,.
CC(=O)Nc1ccc(NC(=O)C(C)OC(=O)/C=C/c2cccs2)cc1 (configuration not stated),11,-1,-7,-8,0,-2,.,.
CC(C)c1onc(C(=O)N2CCCCC2C)c1[N+](=O)[O-] (configuration not stated),3,3,-3,5,2,-4,.,.
COCCCn1c(C(=O)N2CC(C)OC(C)C2)cc2c(=O)n3cccc(C)c3nc21 (configuration not stated),27,2,-4,-11,74*,0,+,+
CC(C)C(=O)Nc1ccc(-c2nnc(-c3ccccc3)o2)cc1,-1,-1,5,.,33*,-3,47*,36*
COc1ccccc1CC(=O)Nc1ccc2c(C)cc(=O)oc2c1,22,-6,4,-6,37*,-1,101*,82*
O=C(CCC1CCCN(C(=O)CC2=CCCCC2)C1)N1CCN(c2ccccn2)CC1 (configuration not stated),7,2,-12,-5,9,1,.,.

# High-throughput results deposited in PubChem by several laboratories.
